Hits are enriched below; roughly 0.44% of the tested compounds scored in any of these assays.
USP1-UAF1 inh: USP1/UAF1 (human) deubiquitinase inhibition. O94782. recombinant USP1/UAF1, Ub-Rhodamine cleavage fluorescence. Potency, µM (series often up to 57.1 µM), without a hit: top-dose activity change, negative = inhibition, actives largely listed as inhibitors. 390,000 tested, 0.23% active; note: % is set by controls: 0 for no effect and ±100 for the full control effect; nearly all actives have a fitted effect of over 60% in size
Target sequence (O94782 whole entry, looked up): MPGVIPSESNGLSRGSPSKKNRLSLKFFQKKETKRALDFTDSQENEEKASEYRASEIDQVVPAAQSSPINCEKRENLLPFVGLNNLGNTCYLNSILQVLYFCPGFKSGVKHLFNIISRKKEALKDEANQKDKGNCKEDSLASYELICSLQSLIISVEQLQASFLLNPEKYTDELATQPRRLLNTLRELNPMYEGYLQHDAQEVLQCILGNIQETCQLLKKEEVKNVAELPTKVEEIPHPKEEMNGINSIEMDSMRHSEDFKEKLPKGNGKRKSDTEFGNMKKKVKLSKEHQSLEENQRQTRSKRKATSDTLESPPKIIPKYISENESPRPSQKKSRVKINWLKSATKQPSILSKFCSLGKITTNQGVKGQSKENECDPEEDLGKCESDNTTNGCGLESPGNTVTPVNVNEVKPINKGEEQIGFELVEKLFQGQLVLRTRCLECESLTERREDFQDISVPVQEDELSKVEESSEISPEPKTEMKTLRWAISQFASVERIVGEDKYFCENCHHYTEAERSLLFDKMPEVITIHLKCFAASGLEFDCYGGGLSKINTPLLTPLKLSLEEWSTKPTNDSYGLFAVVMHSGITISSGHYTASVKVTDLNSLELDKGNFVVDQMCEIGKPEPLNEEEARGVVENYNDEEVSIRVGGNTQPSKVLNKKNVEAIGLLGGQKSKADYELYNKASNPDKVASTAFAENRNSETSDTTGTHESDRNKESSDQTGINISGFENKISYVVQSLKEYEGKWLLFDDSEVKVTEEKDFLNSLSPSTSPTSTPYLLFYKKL
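Step one: compound is pinned into 1nM USP1/UAF1 in HEPES pH 7.8 buffer with TCEP. Step two: 15 min room-temperature incubation. Step three: Ub-Rho (150nM final) starts cleavage, tracked by fluorescence over six one-minute reads.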
EPAC2 agonist: agonists of human EPAC2 (RAPGEF4) | 360,000 tested, 0.079% active | EPAC2 activation, biochemical qHTS; response scale: 100% = 6.5 mM cAMP response | Potency, µM (top dose mostly 154 µM), for inactives: at the top dose activation, hits mostly activators | AID 720711 | Q8WZA2; note: nearly all actives have a fitted effect of over 50% in size
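Compounds were titrated in qHTS against a Rap1B-BODIPY-GDP (250 nM) complex with EPAC2 (100 nM) and GDP (50 uM). BODIPY-GDP release tracked at 480/540 nm over 30 min at room temperature, normalized to 6.5 mM cAMP.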
EPAC2 antag: blocks human EPAC2 exchange factor. EPAC2 GEF exchange of Rap1B-BODIPY-GDP, fluorescence. Potency, µM (series often up to 114 µM), for the others: at the top dose activity, negative = inhibition, hits mostly inhibitors. 360,000 tested, 0.18% active. AID 720708; note: % is set by controls: 0 for no effect and ±100 for the full control effect; nearly all actives have a fitted effect of over 45% in size
EPAC1 agonist: agonists of human EPAC1 | O95398 | EPAC1 agonist qHTS, biochemical assay; response scale: 100% = response to 6.5 mM cAMP | Potency, µM (top dose mostly 154 µM), without a hit: at the highest dose activation, actives largely listed as activators | 360,000 tested, 0.073% active | AID 720707; note: nearly all actives have a fitted effect of over 60% in size
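Normalized to 6.5 mM cAMP, activity reflects EPAC1-catalysed release of BODIPY-GDP from Rap1B, followed kinetically over 30 min at 480 nm excitation, 540 nm emission. Reaction contained 100 nM EPAC1, 250 nM Rap1B-BODIPY-GDP, 50 uM GDP.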
USP2a inh: inhibitors of human ubiquitin-specific protease USP2a | Potency, µM (doses to about 38.3 µM), for inactives: at the top dose activity change, negative = inhibition, actives largely listed as inhibitors | USP2 core, Ub-CHOP2 coupled fluorogenic reporter, 485/531 | AID 463254 | 330,000 tested, 0.01% active;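 note: plate controls were DMSO wells for no effect and full inhibition by NEM control for full effect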
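Cell-free coupled assay: 10nM USP2 core preincubated 30min RT with compound in Tris-HCl pH 8.0/CaCl2/CHAPS buffer, then 25nM Ub-CHOP2 and 25nM reporter substrate; fluorescence (Ex 485/Em 531) read after 60min RT, normalized to NEM inhibition, concentration-response curves fitted.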
EPAC1 antagonist: EPAC1 (human) antagonism. EPAC1 GEF assay, Rap1b-BODIPY-GDP exchange fluorescence. AID 720709. Potency, µM (top dose mostly 115 µM), for inactives: at the highest dose activity change, negative = inhibition, usual class: inhibitors. O95398. 360,000 tested, 0.14% active;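 note: plate controls were vehicle for no effect and positive control for full effect; nearly all actives have a fitted effect of over 50% in size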
* = called active by the depositor; ? = inconclusive; / = no result given. Calls come from the whole dose curve; as a rule, active = well fitted curve in the direction sought with a large enough effect; inconclusive = small, poorly fitted or top-dose-only effect, or another doubt; inactive = no such curve, though single readings can be large; an effect the other way counts as inactive or inconclusive. Potency is the fitted concentration of half-maximal effect.

SMILES	USP1-UAF1 inh	EPAC2 agonist	EPAC2 antag	EPAC1 agonist	USP2a inh	EPAC1 antagonist
O=C(CSc1nc(=O)n(Cc2ccncc2)c2c1CCC2)Nc1ccc(F)cc1F	-29%	/	/	/	/	/
CCOc1ccc(NC(=O)/C(C#N)=C/c2ccc(N3CCCC3)c(C)c2)cc1	-25%	1%	16%	112µM*	?	90%
COc1ccc(C(=O)c2ccccc2)c2c(O)ccc(C(=O)c3ccccc3)c12	-7%	6.3µM*	5%	-14%	-2%	-1%
CCc1ccc(-c2cc(C)no2)cc1S(=O)(=O)NCc1ccc(OC)cc1	1%	/	/	/	/	/
CC1=CC(=O)Nc2ccccc2S1	22µM*	13%	-5%	8%	/	4%
CC1=CC2=C(C=O)C(=O)C(C)(O)C(O)C2=CO1 (stereo not given)	-22%	-68%	50µM*	-64%	/	?
CCCCOC(=O)c1ccc(NC(=O)c2cc3c(=O)n4cccc(C)c4nc3s2)cc1	18%	/	/	/	/	/
CCc1ccc(S(=O)(=O)Nc2cc(SCC(=O)O)c(O)c3ccccc23)cc1	?	10%	?	?	0%	89µM*
O=C1NC(=S)S/C1=C\c1coc2ccc(O)cc2c1=O	-19%	-5%	35µM*	2%	-1%	56µM*
CN(C)c1nc(OCCNC(=O)Nc2ccccc2)nc(N(C)C)n1	-22%	10µM*	0%	-6%	2%	9%
CCCCN1C(=O)c2[nH]nc(-c3ccccc3O)c2C1c1ccc(C(C)(C)C)cc1 (stereo not given)	-4%	/	/	/	/	/
Nc1cc(-c2ccncc2)c[nH]c1=O	40µM*	9%	1%	-3%	8%	?
CN(C)S(=O)(=O)c1cccc(-c2nn(-c3ccccc3)cc2/C=C2\SC(=S)NC2=O)c1	?	-5%	-2%	6%	-2%	71µM*
CC(C(=O)NCc1ccccc1)n1ccc2cc(S(=O)(=O)N3CCCC3)ccc21 (stereo not given)	4%	/	/	/	/	/
COc1cc(S(=O)(=O)Nc2c(C)cc(C)cc2C)ccc1Cl	-9%	-12%	3%	-3%	-7%	-1%
CCOc1ccc(/C=C/C(=O)c2c(O)c3ccccc3oc2=O)cc1	-17%	11%	1%	100µM*	-2%	43%
COc1ccc(-c2cn3cccnc3n2)cc1NC(=O)Nc1ccc(Cl)cc1	5%	/	/	/	/	/
Cc1ccc(-n2cnc3cc(C(=O)NCc4ccccc4Cl)ccc32)c(C)c1	-15%	/	/	/	/	/
CN=c1sc2c(n1C)C(=O)c1ccccc1C2=O	16µM*	6%	-1%	2%	/	7%
Cc1nc(C)c(-c2csc(Nc3ccc(C(=O)O)c(O)c3)n2)s1	-5%	-1%	10µM*	19%	1%	?
O=C(C1CCCCC1)N(Cc1cccnc1)c1nc2c(F)cc(F)cc2s1	-15%	/	/	/	/	/
O=C(O)CCNc1cc(N2CCN(C(=O)c3ccco3)CC2)c2noc3c2c1C(=O)c1ccccc1-3	14µM*	-3%	-22%	-5%	?	?
O=C1/C(=C\c2cc(Cl)c(O)c(Cl)c2)SC(=S)N1Cc1ccccc1	4µM*	?	92%	-8%	?	270%
CCNC(=O)c1c(NC(=O)Cc2coc3ccc(CC)cc23)sc2c1CCCC2	-23%	/	/	/	/	/
CCOC(=O)c1c(C)[nH]c(C)c1S(=O)(=O)N1CCCC(C(=O)Nc2ccccc2OCC)C1 (stereo not given)	-1%	/	/	/	/	/
SMILES	USP1-UAF1 inh	EPAC2 agonist	EPAC2 antag	EPAC1 agonist	USP2a inh	EPAC1 antagonist
CCCCSCCCNC(=O)CN1C(=O)COc2ccc(S(=O)(=O)N3CCC(C)CC3)cc21	-14%	/	/	/	/	/
O=S(=O)(O)c1ccc(NN=Cc2ccccc2O)cc1	3%	-9%	22µM*	-6%	/	-11%
Cc1ccc(S(=O)(=O)/N=C2\C=C(Nc3ccc(O)cc3)C(=O)c3ccccc32)cc1	11µM*	19%	-17%	27%	-13%	?
Cc1ccc(S(=O)(=O)N2[C@@H](c3ccc(Br)cc3)C(C(=O)O)=CC[C@H]2c2ccc(C(C)C)cc2)cc1	-9%	5%	?	3%	-28%	56µM*
CCn1cc(C(=O)N2CCN(c3cccc(C)c3)C(C)C2)c(=O)c2cc(S(=O)(=O)N3CCOCC3)ccc21 (stereo not given)	-20%	/	/	/	/	/
CC(C)(C)NC(=O)NC(=O)CN1CCN(S(=O)(=O)c2ccc3c(c2)CCCC3)CC1	-20%	-2%	-12%	56µM*	-1%	-9%
COc1cc(Cl)c(C)cc1NC(=O)CSc1ccc(C)cc1	-17%	3%	-2%	9%	-1%	-1%
O=C(CN1C(=O)CC(c2ccco2)Sc2ccccc21)Nc1ccc(OC(F)(F)F)cc1 (stereo not given)	-18%	/	/	/	/	/
O=C(N/N=C/c1ccc(-c2ccc(Cl)c(C(=O)O)c2)o1)c1cc2c(ccc3ccccc32)o1	-22%	28%	17%	11%	?	40µM*
CC(C)O/C(=N\S(=O)(=O)c1ccc(Cl)cc1)c1ccccc1	-9%	4%	?	-1%	6%	2%
Cc1ccc(NC(=O)C(Cc2ccccc2)NS(=O)(=O)c2ccc3c(c2)c(=O)n(C)c(=O)n3C)c(C)c1 (stereo not given)	-21%	/	/	/	/	/
CCOc1ccc(N2C(=O)/C(=C/c3ccccc3)N=C2SC)cc1	-15%	4%	1%	8%	2%	-15%
C[C@@H]1CC[C@@]23COC(=O)C2=CCC[C@@H]3[C@@]1(C)CC/C(=C/CO)CO	-24%	-1%	6%	-16%	-3%	-20%
CCOC(=O)c1cc(-c2ccc(/C=C3/C(=O)N(c4ccc(C(=O)O)cc4)N=C3C)o2)ccc1Cl	-25%	2%	3%	7%	0%	35µM*
O=C(Cn1c(=O)nc(-c2ccccc2F)c2cc(Cl)ccc21)N1CCN(c2ccccc2F)CC1	-11%	/	/	/	/	/
Cc1ccc(C)n1-c1nnc(N2CCCC(C(=O)Nc3ccc(C(C)C)cc3)C2)s1 (stereo not given)	-25%	/	/	/	/	/
C=CCn1c(-c2ccc(S(=O)(=O)N3CCOCC3)cc2)csc1=Nc1ccccc1	-27%	7.9µM*	0%	2%	0%	6%
COc1ccc(C2=NN(c3ccc(C=O)cc3)C(c3ccccc3)C2)cc1 (stereo not given)	-19%	10%	4%	12%	?	-13%
CN1CCc2c(sc3c2C(=O)NC(c2ccc(OC(=O)c4ccccc4)cc2)N3)C1 (stereo not given)	-22%	/	/	/	/	/
O=C1C=C(N2CCOCC2)c2cccc3cccc1c23	-23%	1%	3%	1%	/	-9%
CC1CCc2c(sc3nnn(Cc4ccccc4Cl)c(=O)c23)C1 (stereo not given)	-43%	/	/	/	/	/
Cc1cccc(-c2nc(SCCCOc3ccccc3Cl)n3[nH]c(=O)cc3n2)c1	-18%	/	/	/	/	/
N#Cc1cc(Sc2ccccn2)c(Sc2ccccn2)cc1C#N	-8%	-4%	-2%	7%	?	-11%
Cc1ccc([C@@H]2CC=C(C(=O)O)[C@H](c3ccc(F)cc3)N2S(=O)(=O)c2ccc(C)cc2)cc1	-16%	15%	-2%	7%	0%	4%
